Substitutions are numbered along the chain they refer to.

Results on 14 sequences are retold here after PMC8384837, “Expanding the binding specificity for RNA recognition by a PUF domain”.

What all share (assay): yeast three-hybrid, YBZ-1, SC-Leu-His + 0.5 mM 3-AT, 4 days
What all share (details): tags: N-Gal4 AD-HA kept; label: inside an RPR1-promoter hybrid RNA with tandem MS2 sites; ssRNA

One assay addresses PUM1 PUF domain R3-SAE (Homo sapiens, UniProt Q14671 828-1176, C935S;R936A;Q939E). The procedure, abridged:
(§1)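 Repeat regions from input (SC-Leu) and selection (SC-Leu-His + 0.5 mM 3-AT) plates were PCR-amplified and Illumina-sequenced after four days of growth. The cells were strain YBZ-1 with a LexA–MS2 coat fusion and a HIS3 reporter, co-expressing Pumilio-1 PUF domain libraries and matching RNA elements from a centromeric plasmid. The interaction score is the log change in variant frequency from input to selection, taken in log2 with a pseudocount of 1 for absent variants.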

Another assay concerns the target PUM1 PUF domain R8-GYR (Homo sapiens, UniProt Q14671 828-1176, N1122G;Q1126R). The procedure, abridged: as §1
Another assay addresses PUM1 PUF domain R4-DFL (Homo sapiens, UniProt Q14671 828-1176, N971D;H972F;Q975L). The procedure, abridged:
as §1

Another assay deals with PUM1 PUF domain R3-PHH (Homo sapiens, UniProt Q14671 828-1176, C935P;R936H;Q939H). The method, boiled down:
as §1

In a further assay the target is PUM1 PUF domain R8-RHW (Homo sapiens, UniProt Q14671 828-1176, N1122R;Y1123H;Q1126W). The procedure, abridged:
as §1

For another assay, the target named is PUM1 PUF domain R8-KRK (Homo sapiens, UniProt Q14671 828-1176, N1122K;Y1123R;Q1126K). The method, boiled down: as §1
In a further assay the target is PUM1 PUF domain R1-YGR (Homo sapiens, UniProt Q14671 828-1176, S863Y;R864G;Q867R). The method, boiled down: as §1
Another assay addresses PUM1 PUF domain R1-RCT (Homo sapiens, UniProt Q14671 828-1176, S863R;R864C;Q867T). The procedure, abridged:
as §1

The next assay addresses PUM1 PUF domain R7-ARR (Homo sapiens, UniProt Q14671 828-1176, S1079A;N1080R;E1083R). The procedure, abridged:
as §1

For a further assay, the target named is PUM1 PUF domain R7-DNV (Homo sapiens, UniProt Q14671 828-1176, S1079D;E1083V). The method, boiled down: as §1
The next assay concerns the target PUM1 PUF domain R7-RSW (Homo sapiens, UniProt Q14671 828-1176, S1079R;N1080S;E1083W). The procedure, abridged: as §1
A further assay concerns the target PUM1 PUF domain R7-EPG (Homo sapiens, UniProt Q14671 828-1176, S1079E;N1080P;E1083G). The method, boiled down: as §1
The target in another assay is PUM1 PUF domain R4-PYS (Homo sapiens, UniProt Q14671 828-1176, N971P;H972Y;Q975S). The method, boiled down:
as §1

For a further assay, the target named is PUM1 PUF domain R4-FNC (Homo sapiens, UniProt Q14671 828-1176, N971F;H972N;Q975C). The procedure, abridged: as §1
For the next assay, the target named is PUM1 PUF domain R4-PFL (Homo sapiens, UniProt Q14671 828-1176, N971P;H972F;Q975L). The method, boiled down: as §1
In the next assay the target is PUM1 PUF domain R4-SHS (Homo sapiens, UniProt Q14671 828-1176, N971S;Q975S). The procedure, abridged:
as §1

The next assay deals with T1, PUM1 PUF domain R6-IFC (Homo sapiens, UniProt Q14671 828-1176, N1043I;Y1044F;Q1047C).
T1 sequence: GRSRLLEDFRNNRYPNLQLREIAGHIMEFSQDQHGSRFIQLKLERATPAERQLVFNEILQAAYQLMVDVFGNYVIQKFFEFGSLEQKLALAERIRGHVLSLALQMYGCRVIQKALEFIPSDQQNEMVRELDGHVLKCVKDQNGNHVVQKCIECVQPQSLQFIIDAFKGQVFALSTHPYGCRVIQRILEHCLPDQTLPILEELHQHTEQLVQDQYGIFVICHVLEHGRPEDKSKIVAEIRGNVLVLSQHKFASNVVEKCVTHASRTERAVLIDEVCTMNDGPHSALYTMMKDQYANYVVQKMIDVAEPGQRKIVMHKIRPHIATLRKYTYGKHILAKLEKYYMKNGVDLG
The method, boiled down: as §1

Another assay concerns the target T2, PUM1 PUF domain R6-GWE (Homo sapiens, UniProt Q14671 828-1176, N1043G;Y1044W;Q1047E).
T2 sequence: T1 sequence with I216G, F217W, C220E
The procedure, abridged: as §1

For a further assay, the target named is PUM1 PUF domain R2-DWC (Homo sapiens, UniProt Q14671 828-1176, N899D;Y900W;Q903C). The procedure, abridged:
as §1

The target in a further assay is PUM1 PUF domain R8-RFY (Homo sapiens, UniProt Q14671 828-1176, N1122R;Y1123F;Q1126Y). The method, boiled down:
as §1

As to “GGCUAGAACUAGUGGAUCCCCCGGCGCCCGGCGGCUCGAGCCCGGGUAAGUGUAAGUAGUCUGCAUGCCGCCGGGCGCCAUGCCUGCAGGUCGACUCUAGAAAACAUG”, the binding signal with PUM1 PUF domain R3-SAE was 4.99 log2 enrichment (interaction score).

For the sequence “GGCUAGAACUAGUGGAUCCCCCGGCGCCCGGCGGCUCGAGCCCGGGUAAGUGUAAAUAGUCUGCAUGCCGCCGGGCGCCAUGCCUGCAGGUCGACUCUAGAAAACAUG”, the binding signal was 5.16 log2 enrichment (interaction score) with PUM1 PUF domain R8-GYR; 5.04 log2 enrichment (interaction score) in the assay with PUM1 PUF domain R4-DFL; 4.19 log2 enrichment (interaction score) with PUM1 PUF domain R3-PHH; 2.9 log2 enrichment (interaction score) with PUM1 PUF domain R8-RHW; 3.65 log2 enrichment (interaction score) with PUM1 PUF domain R8-KRK.

As for “GGCUAGAACUAGUGGAUCCCCCGGCGCCCGGCGGCUCGAGCCCGGGUAAGUGUAAAUUGUCUGCAUGCCGCCGGGCGCCAUGCCUGCAGGUCGACUCUAGAAAACAUG”, the figures for the binding signal with PUM1 PUF domain R1-YGR and with PUM1 PUF domain R1-RCT were 6.42 log2 enrichment (interaction score) and 4.25 log2 enrichment (interaction score), respectively.

Consider “GGCUAGAACUAGUGGAUCCCCCGGCGCCCGGCGGCUCGAGCCCGGGUAAGUCUAAAUAGUCUGCAUGCCGCCGGGCGCCAUGCCUGCAGGUCGACUCUAGAAAACAUG”, for which the binding signal with PUM1 PUF domain R7-ARR was 3.14 log2 enrichment (interaction score).

Consider “GGCUAGAACUAGUGGAUCCCCCGGCGCCCGGCGGCUCGAGCCCGGGUAAGUGUAAUUAGUCUGCAUGCCGCCGGGCGCCAUGCCUGCAGGUCGACUCUAGAAAACAUG”, for which the binding signal with PUM1 PUF domain R3-PHH is 2.2 log2 enrichment (interaction score).

Turning to “GGCUAGAACUAGUGGAUCCCCCGGCGCCCGGCGGCUCGAGCCCGGGUAAGUUUAAAUAGUCUGCAUGCCGCCGGGCGCCAUGCCUGCAGGUCGACUCUAGAAAACAUG”, the binding signal with PUM1 PUF domain R7-DNV is 3.87 log2 enrichment (interaction score); with PUM1 PUF domain R7-RSW, 2.57 log2 enrichment (interaction score); in the assay with PUM1 PUF domain R7-ARR, 3.69 log2 enrichment (interaction score); with PUM1 PUF domain R7-EPG, 3.69 log2 enrichment (interaction score).

In the case of “GGCUAGAACUAGUGGAUCCCCCGGCGCCCGGCGGCUCGAGCCCGGGUAAGUGUAUAUAGUCUGCAUGCCGCCGGGCGCCAUGCCUGCAGGUCGACUCUAGAAAACAUG”, the binding signal is 5.95 log2 enrichment (interaction score) with PUM1 PUF domain R4-PYS; 2.93 log2 enrichment (interaction score) with PUM1 PUF domain R4-DFL; 3.02 log2 enrichment (interaction score) in the assay with PUM1 PUF domain R4-FNC; 4.21 log2 enrichment (interaction score) with PUM1 PUF domain R4-PFL; 6.15 log2 enrichment (interaction score) in the assay with PUM1 PUF domain R4-SHS.

On to “GGCUAGAACUAGUGGAUCCCCCGGCGCCCGGCGGCUCGAGCCCGGGUAAGUGAAAAUAGUCUGCAUGCCGCCGGGCGCCAUGCCUGCAGGUCGACUCUAGAAAACAUG”, for which the binding signal with PUM1 PUF domain R6-IFC was 5.44 log2 enrichment (interaction score).

In the case of “GGCUAGAACUAGUGGAUCCCCCGGCGCCCGGCGGCUCGAGCCCGGGUAAGUGUAAAUGGUCUGCAUGCCGCCGGGCGCCAUGCCUGCAGGUCGACUCUAGAAAACAUG”, the results for the binding signal with PUM1 PUF domain R1-YGR and with PUM1 PUF domain R1-RCT were 2.18 log2 enrichment (interaction score) and 3.84 log2 enrichment (interaction score), respectively.

For “GGCUAGAACUAGUGGAUCCCCCGGCGCCCGGCGGCUCGAGCCCGGGUAAGUGUACAUAGUCUGCAUGCCGCCGGGCGCCAUGCCUGCAGGUCGACUCUAGAAAACAUG”, the binding signal with PUM1 PUF domain R4-PYS was 5.7 log2 enrichment (interaction score).

As for “GGCUAGAACUAGUGGAUCCCCCGGCGCCCGGCGGCUCGAGCCCGGGUAAGUGGAAAUAGUCUGCAUGCCGCCGGGCGCCAUGCCUGCAGGUCGACUCUAGAAAACAUG”, the binding signal in the assay with PUM1 PUF domain R6-GWE is 5.02 log2 enrichment (interaction score).

In the case of “GGCUAGAACUAGUGGAUCCCCCGGCGCCCGGCGGCUCGAGCCCGGGUAAGUGUAAAAAGUCUGCAUGCCGCCGGGCGCCAUGCCUGCAGGUCGACUCUAGAAAACAUG”, the binding signal with PUM1 PUF domain R2-DWC is 7.69 log2 enrichment (interaction score).

Consider “GGCUAGAACUAGUGGAUCCCCCGGCGCCCGGCGGCUCGAGCCCGGGUAAGCGUAAAUAGUCUGCAUGCCGCCGGGCGCCAUGCCUGCAGGUCGACUCUAGAAAACAUG”, for which the binding signal with PUM1 PUF domain R8-GYR is 5.09 log2 enrichment (interaction score); with PUM1 PUF domain R8-RHW, 4.05 log2 enrichment (interaction score); in the assay with PUM1 PUF domain R8-KRK, 4.95 log2 enrichment (interaction score); with PUM1 PUF domain R8-RFY it was 5.49 log2 enrichment (interaction score).

On to “GGCUAGAACUAGUGGAUCCCCCGGCGCCCGGCGGCUCGAGCCCGGGUAAGUGUAAAUCGUCUGCAUGCCGCCGGGCGCCAUGCCUGCAGGUCGACUCUAGAAAACAUG”, for which the binding signal with PUM1 PUF domain R1-YGR is 5.61 log2 enrichment (interaction score).
